Measurements from PubChem BioAssay AID493094 (Broad Institute, 2011).
The source made the active and inactive calls.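 The calls were made as follows: active = falling FRET signal with an AC50 fitted within ten times the highest valid concentration tested for that sample (actives reach about 61 µM in these data); inactive = the rest, including compounds that raise the signal.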

Assay: YIC FRET probe signal interference, dose response, counter-screen for RanGTP-importin-beta inhibitor project, biochemical, dry powder samples (AID 493094)
Settings: cell-free YIC FRET probe, YFP/CFP ratio; series mostly up to 100 µM

Structure (SMILES)	AC50
CCCN(CCC)c1nc(Cl)nc2ccccc12	inactive
CCCN(CCC)c1nc(N2CCNCC2)c2ccccc2n1	inactive
C=CCn1c(N)c(C(=O)OCCC)c2nc3ccccc3nc21	36.9 µM (active)
CC1(C)CC(=O)c2c(C(F)(F)F)nn(-c3ccc(C(N)=O)c(NC4CCC(O)CC4)c3)c2C1 (stereo unspecified)	inactive
CC1(C)CC(=O)c2c(C(F)(F)F)nn(-c3ccc(C(N)=O)c(OC4CCC(N)CC4)c3)c2C1 (stereo unspecified)	inactive
CC(C)SCC(=O)Nc1ncc2c(n1)-c1ccccc1CC2	6.37 µM (active)
CCN(CC)c1nc(N2CCCC2)nc2ccccc12	inactive
Cc1cc(Nc2ccc(C(F)(F)F)cc2)n2ncnc2n1	inactive
C[C@@H](Nc1nc(N2CCCC2)nc2ccccc12)c1ccccc1	inactive
CCCN(CCC)c1nc(N2CCCC2)nc2cc(OC)c(OC)cc12	inactive
O=c1[nH]c(N2CCCC2)nc2ccccc12	inactive
Clc1nc(NCc2ccccc2)c2ccccc2n1	inactive
CC(Nc1nc(N2CCCC2)nc2ccccc12)c1ccccc1 (stereo unspecified)	inactive
CCCN(CCC)c1nc(N)c2ccccc2n1	inactive
Cc1ccc(S(=O)(=O)c2cc3c(=O)n4cccc(C)c4nc3n(C3CCCCC3)c2=N)cc1	26 µM (active)
COc1ccc(CCNC(=O)c2cc3c(=O)n4cccc(C)c4nc3n(CCCN3CCOCC3)c2=N)cc1	4.28 µM (active)
c1ccc(CNc2nc(N3CCCC3)nc3ccccc23)cc1	inactive
O=C(O)Cn1cc(/C=C2\SC(=O)N(CC(=O)N3CCCCCC3)C2=O)c2ccccc21	55.3 µM (active)

Structure (SMILES)	AC50
C[C@H](Nc1nc(N2CCCC2)nc2ccccc12)c1ccccc1	inactive
CC1=C(C(=O)OCC2CCCO2)C(c2ccccc2OC(C)C)C2C(=O)CC(c3ccco3)CC2=N1 (stereo unspecified)	13.2 µM (active)
CCCN(CCC)c1nc(N2CCCC2)c2cc(OC)c(OC)cc2n1	inactive
COc1cc2nc(N3CCCC3)nc(N3CCCC3)c2cc1OC	inactive
CC1(C)CCC(c2ccc(Cl)cc2)=C(CN2CCN(c3ccc(C(=O)NS(=O)(=O)c4ccc(N[C@H](CCN5CCOCC5)CSc5ccccc5)c(S(=O)(=O)C(F)(F)F)c4)cc3)CC2)C1	inactive
COCCNC(=O)/C(C#N)=C/c1cn(CC(=O)NCc2ccco2)c2ccccc12	61.3 µM (active)
COc1cc(OC)cc(C(=O)NCCNc2nc3cc(C)cc(C)c3cc2C#N)c1	27 µM (active)
c1ccc2c(N3CCCC3)nc(N3CCCC3)nc2c1	inactive
CCNc1nc(N2CCCC2)nc2ccccc12	inactive
Cc1cccc(-n2c(C)cc(/C=C3/C(=N)N4N=C(CC(C)C)SC4=NC3=O)c2C)c1	25.4 µM (active)
C[C@H](Nc1nc(Cl)nc2ccccc12)c1ccccc1	inactive
CCCN(CCC)c1nc(N2CCCC2)nc2ccccc12	inactive
c1ccc2c(N3CCOCC3)nc(N3CCOCC3)nc2c1	inactive
C[C@@H](Nc1nc(Cl)nc2ccccc12)c1ccccc1	inactive
CCCN(CCC)c1nc(NCc2ccccc2)nc2ccccc12	inactive
CC1(C)CC(=O)c2c(C(F)(F)F)nn(-c3ccc(C(N)=O)c(NC4CCC(OC(=O)CN)CC4)c3)c2C1 (stereo unspecified)	inactive
COc1ccc(-c2cc(C(F)(F)F)n3nc(N)nc3n2)cc1	54.5 µM (active)
CCCN(CCC)c1nc(N2CCOCC2)nc2ccccc12	inactive
